Experiments:
Assay in all cases: DAPPL (digital affinity profiling via proximity ligation, sequencing); 10 mM Tris-HCl pH 7.5, 50 mM NaCl, 1 mM DTT, 4% glycerol, room temperature, 30 min; GST-TFs on glutathione beads, 16-mer random dsDNA library, 0.1% formaldehyde crosslink after washing; high values mean tight binding
[1] = biological target: T1, FLI1 (Homo sapiens, UniProt Q01543 1-452); settings: protein: recombinant; tags: N-terminal GST; dsDNA, one strand shown
T1 sequence: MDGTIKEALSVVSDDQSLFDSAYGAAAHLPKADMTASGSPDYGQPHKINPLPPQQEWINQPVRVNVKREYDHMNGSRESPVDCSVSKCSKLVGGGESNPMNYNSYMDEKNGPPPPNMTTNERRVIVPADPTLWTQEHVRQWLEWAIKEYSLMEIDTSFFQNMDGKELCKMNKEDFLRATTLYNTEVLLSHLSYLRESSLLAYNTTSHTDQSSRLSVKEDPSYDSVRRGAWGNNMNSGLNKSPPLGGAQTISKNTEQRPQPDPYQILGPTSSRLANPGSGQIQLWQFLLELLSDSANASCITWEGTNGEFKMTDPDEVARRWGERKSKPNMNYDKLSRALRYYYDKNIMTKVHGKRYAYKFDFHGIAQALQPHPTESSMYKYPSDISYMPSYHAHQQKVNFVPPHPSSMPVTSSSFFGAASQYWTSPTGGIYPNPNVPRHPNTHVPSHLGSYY
Summary of the method: (§1)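 GST fusions of human transcription factors were expressed in yeast and captured with glutathione beads. Once given DNA barcodes and pooled alongside a tag-only sample, they were incubated for 30 min at room temperature with 200 nmole of a random double-stranded 16-mer DNA library in Tris/NaCl/DTT/glycerol buffer, then washed, crosslinked (0.1% formaldehyde), proximity-ligated, PCR-amplified and sequenced on an Illumina NextSeq500. The binding signal of each hexamer is its read frequency for a factor divided by its frequency for the tag-only sample.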

[2] = biological target: T2, ELK1 (Homo sapiens, UniProt P19419 1-428); settings: protein: recombinant; tags: N-terminal GST; dsDNA, one strand shown
T2 sequence: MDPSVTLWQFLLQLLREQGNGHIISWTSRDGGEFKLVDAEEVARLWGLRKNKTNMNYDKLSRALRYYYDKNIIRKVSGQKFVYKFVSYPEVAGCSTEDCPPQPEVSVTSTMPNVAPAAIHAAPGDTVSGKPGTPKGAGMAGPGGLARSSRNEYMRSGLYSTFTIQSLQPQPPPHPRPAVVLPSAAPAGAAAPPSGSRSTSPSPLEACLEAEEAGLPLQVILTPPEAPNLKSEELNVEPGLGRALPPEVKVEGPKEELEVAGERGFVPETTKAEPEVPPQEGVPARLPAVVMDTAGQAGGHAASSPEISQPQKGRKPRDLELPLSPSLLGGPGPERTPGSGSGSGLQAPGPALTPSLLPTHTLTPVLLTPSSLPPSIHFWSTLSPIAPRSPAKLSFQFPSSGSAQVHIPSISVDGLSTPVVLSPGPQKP
Summary of the method: as §1

[3] = biological target: T3, GABPA (Homo sapiens, UniProt Q06546 1-454); settings: protein: recombinant; tags: N-terminal GST; dsDNA, one strand shown
T3 sequence: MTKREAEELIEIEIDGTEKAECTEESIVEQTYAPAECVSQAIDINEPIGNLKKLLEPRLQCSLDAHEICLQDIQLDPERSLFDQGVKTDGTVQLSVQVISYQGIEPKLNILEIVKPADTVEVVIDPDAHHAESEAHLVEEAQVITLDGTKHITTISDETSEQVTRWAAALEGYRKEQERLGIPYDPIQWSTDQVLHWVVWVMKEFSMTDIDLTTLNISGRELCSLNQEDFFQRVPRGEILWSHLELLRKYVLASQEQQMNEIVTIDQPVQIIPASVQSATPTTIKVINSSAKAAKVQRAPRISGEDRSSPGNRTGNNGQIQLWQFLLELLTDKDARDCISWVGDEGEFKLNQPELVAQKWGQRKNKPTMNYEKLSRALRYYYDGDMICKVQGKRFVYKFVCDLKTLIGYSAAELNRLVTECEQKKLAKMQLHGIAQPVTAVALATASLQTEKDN
Summary of the method: as §1

[4] = biological target: T4, ERG (Homo sapiens, UniProt P11308 1-479); settings: protein: recombinant; tags: N-terminal GST; dsDNA, one strand shown
T4 sequence: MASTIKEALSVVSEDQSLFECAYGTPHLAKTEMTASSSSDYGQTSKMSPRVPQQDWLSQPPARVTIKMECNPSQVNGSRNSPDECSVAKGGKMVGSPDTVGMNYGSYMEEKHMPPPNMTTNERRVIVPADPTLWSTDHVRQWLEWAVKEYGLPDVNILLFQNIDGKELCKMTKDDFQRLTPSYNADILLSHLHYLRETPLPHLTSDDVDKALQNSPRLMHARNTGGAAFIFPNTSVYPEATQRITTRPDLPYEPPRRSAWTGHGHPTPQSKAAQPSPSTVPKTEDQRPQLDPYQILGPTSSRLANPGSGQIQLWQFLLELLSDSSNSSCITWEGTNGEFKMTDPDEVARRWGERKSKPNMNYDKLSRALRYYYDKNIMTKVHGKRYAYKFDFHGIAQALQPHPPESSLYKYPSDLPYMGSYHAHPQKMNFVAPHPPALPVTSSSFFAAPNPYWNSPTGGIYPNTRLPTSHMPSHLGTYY
Summary of the method: as §1

[5] = biological target: ELF1 (Homo sapiens, UniProt P32519 1-619); settings: protein: recombinant; tags: N-terminal GST; dsDNA, one strand shown
Summary of the method: as §1

[6] = biological target: T5, EHF (Homo sapiens, UniProt Q9NZC4 1-300); settings: protein: recombinant; tags: N-terminal GST; dsDNA, one strand shown
T5 sequence: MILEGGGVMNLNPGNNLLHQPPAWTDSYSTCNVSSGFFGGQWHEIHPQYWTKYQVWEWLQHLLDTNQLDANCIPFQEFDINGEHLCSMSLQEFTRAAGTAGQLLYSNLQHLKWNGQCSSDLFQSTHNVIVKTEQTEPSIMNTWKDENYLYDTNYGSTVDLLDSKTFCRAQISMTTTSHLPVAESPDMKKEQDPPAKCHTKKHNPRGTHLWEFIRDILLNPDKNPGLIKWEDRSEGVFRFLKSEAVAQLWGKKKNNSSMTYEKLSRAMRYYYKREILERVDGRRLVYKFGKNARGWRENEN
Summary of the method: as §1

[7] = biological target: SPI1 (Homo sapiens, UniProt P17947 1-270); settings: protein: recombinant; tags: N-terminal GST; dsDNA, one strand shown
Summary of the method: as §1

[8] = biological target: SPIB (Homo sapiens, UniProt Q01892 1-262); settings: protein: recombinant; tags: N-terminal GST; dsDNA, one strand shown
Summary of the method: as §1

[9] = biological target: T6, ELK3 (Homo sapiens, UniProt P41970 1-407); settings: protein: recombinant; tags: N-terminal GST; dsDNA, one strand shown
T6 sequence: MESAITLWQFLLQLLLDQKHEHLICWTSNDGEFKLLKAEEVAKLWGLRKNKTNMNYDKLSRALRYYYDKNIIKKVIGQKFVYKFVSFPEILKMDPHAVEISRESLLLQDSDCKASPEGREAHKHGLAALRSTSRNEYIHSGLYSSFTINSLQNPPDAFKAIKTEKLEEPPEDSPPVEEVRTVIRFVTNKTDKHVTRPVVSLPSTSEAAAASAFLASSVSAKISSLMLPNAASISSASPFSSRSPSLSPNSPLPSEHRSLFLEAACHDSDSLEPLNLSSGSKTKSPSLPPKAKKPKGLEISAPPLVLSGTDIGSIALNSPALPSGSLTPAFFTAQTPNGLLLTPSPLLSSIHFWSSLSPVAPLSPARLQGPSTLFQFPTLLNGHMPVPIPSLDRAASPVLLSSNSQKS
Summary of the method: as §1

[10] = biological target: T7, FEV (Homo sapiens, UniProt Q99581 1-238); settings: protein: recombinant; tags: N-terminal GST; dsDNA, one strand shown
T7 sequence: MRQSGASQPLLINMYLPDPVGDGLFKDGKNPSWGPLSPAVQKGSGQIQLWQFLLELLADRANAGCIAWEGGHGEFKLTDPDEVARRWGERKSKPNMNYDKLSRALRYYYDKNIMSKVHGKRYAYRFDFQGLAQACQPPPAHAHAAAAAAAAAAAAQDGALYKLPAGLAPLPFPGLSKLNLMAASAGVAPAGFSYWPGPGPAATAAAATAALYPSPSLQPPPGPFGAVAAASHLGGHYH
Summary of the method: as §1

[11] = biological target: ETV5 (Homo sapiens, UniProt P41161 1-510); settings: protein: recombinant; tags: N-terminal GST; dsDNA, one strand shown
Summary of the method: as §1

[12] = biological target: HSF1 (Homo sapiens, UniProt Q00613 1-529); settings: protein: recombinant; tags: N-terminal GST; chain copies: 3; dsDNA, one strand shown
Summary of the method: as §1

[13] = biological target: T8, SPIC (Homo sapiens, UniProt Q8N5J4 1-248); settings: protein: recombinant; tags: N-terminal GST; dsDNA, one strand shown
T8 sequence: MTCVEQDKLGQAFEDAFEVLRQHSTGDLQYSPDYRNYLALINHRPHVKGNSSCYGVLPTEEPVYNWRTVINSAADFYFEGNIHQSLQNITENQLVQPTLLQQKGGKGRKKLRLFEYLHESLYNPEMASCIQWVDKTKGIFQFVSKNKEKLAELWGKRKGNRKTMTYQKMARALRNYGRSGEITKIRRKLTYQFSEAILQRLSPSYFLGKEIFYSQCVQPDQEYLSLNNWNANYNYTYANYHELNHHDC
Summary of the method: as §1

[14] = biological target: ELF4 (Homo sapiens, UniProt Q99607 1-663); settings: protein: recombinant; tags: N-terminal GST; dsDNA, one strand shown
Summary of the method: as §1

[15] = biological target: T9, ELK4 (Homo sapiens, UniProt P28324-2 1-405); settings: protein: recombinant; tags: N-terminal GST; dsDNA, one strand shown
T9 sequence: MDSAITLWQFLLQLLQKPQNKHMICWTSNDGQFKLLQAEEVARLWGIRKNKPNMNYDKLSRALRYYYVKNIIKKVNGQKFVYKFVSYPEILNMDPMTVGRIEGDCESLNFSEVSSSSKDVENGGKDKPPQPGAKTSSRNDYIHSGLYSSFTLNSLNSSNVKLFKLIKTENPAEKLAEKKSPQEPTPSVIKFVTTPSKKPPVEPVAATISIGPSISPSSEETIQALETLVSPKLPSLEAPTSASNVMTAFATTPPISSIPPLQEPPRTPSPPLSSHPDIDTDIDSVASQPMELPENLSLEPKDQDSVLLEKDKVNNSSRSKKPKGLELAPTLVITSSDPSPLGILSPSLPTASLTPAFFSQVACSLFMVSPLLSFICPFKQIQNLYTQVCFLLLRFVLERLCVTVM
Summary of the method: as §1

[16] = biological target: T10, ETV2 (Homo sapiens, UniProt O00321 1-342); settings: protein: recombinant; tags: N-terminal GST; dsDNA, one strand shown
T10 sequence: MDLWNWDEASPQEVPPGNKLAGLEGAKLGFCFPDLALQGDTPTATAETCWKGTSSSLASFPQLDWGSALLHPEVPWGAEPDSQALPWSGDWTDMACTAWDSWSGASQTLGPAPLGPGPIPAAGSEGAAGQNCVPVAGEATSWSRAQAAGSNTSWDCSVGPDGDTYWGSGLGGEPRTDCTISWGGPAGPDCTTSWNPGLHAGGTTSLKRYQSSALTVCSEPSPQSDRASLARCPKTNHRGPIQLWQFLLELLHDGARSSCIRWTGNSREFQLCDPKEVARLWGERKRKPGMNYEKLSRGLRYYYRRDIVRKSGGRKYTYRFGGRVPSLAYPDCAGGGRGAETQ
Summary of the method: as §1

[17] = biological target: T11, ELF3 (Homo sapiens, UniProt P78545 1-371); settings: protein: recombinant; tags: N-terminal GST; dsDNA, one strand shown
T11 sequence: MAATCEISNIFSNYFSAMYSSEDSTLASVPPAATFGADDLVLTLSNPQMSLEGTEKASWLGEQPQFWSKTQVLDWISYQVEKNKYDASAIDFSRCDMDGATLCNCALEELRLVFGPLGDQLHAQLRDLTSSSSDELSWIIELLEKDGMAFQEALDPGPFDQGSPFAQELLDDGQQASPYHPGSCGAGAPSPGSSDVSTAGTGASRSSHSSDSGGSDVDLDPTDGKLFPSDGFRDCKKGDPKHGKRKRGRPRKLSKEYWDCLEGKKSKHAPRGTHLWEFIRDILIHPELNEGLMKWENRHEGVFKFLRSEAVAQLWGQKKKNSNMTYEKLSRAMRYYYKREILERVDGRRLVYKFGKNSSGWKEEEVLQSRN
Summary of the method: as §1

[18] = biological target: CRX (Homo sapiens, UniProt O43186 1-299); settings: protein: recombinant; tags: N-terminal GST; dsDNA, one strand shown
Summary of the method: as §1

[19] = biological target: ETV1 (Homo sapiens, UniProt P50549 1-477); settings: protein: recombinant; tags: N-terminal GST; dsDNA, one strand shown
Summary of the method: as §1

Chain of ELF4 (Q99607 whole entry): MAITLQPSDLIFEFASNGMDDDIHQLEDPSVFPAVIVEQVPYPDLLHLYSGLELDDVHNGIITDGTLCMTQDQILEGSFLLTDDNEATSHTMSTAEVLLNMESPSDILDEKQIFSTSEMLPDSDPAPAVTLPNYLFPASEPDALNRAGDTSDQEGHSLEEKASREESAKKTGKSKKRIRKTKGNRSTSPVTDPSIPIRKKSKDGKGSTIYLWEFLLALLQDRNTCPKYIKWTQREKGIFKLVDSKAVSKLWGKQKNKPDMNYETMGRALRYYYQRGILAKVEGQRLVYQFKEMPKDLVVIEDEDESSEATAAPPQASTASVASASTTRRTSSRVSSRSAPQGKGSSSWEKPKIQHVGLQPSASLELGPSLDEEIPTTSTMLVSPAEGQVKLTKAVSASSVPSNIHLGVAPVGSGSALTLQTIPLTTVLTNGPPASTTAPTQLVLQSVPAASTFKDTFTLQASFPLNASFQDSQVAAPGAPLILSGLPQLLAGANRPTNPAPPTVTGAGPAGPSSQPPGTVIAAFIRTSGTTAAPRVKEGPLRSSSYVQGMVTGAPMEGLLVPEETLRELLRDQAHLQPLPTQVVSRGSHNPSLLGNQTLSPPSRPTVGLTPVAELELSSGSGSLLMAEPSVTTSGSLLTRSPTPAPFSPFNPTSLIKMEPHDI
Chain of ELF1 (P32519 whole entry): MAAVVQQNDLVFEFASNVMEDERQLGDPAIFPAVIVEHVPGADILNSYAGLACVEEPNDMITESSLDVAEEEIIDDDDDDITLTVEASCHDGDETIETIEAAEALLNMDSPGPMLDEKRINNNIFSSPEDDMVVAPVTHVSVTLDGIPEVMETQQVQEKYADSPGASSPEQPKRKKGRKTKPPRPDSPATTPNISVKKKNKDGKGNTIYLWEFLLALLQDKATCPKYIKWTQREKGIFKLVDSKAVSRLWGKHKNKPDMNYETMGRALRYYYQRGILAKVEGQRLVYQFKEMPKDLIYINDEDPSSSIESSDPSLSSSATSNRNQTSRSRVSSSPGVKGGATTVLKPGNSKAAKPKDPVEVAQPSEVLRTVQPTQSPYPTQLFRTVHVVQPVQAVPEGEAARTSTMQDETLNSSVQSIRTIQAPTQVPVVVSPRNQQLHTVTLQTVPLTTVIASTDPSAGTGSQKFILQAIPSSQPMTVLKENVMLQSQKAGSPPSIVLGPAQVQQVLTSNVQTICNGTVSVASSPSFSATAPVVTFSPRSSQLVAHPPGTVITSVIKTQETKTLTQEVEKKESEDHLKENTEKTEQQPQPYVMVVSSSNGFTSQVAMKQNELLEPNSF
Chain of CRX (O43186 whole entry): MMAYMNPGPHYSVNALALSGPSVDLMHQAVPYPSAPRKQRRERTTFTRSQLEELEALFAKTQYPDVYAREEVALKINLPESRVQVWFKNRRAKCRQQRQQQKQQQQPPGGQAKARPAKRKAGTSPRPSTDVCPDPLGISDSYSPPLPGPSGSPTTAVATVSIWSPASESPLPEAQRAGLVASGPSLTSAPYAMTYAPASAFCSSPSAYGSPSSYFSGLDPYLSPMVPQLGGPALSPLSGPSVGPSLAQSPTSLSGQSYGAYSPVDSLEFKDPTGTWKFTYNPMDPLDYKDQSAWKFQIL
Chain of HSF1 (Q00613 whole entry): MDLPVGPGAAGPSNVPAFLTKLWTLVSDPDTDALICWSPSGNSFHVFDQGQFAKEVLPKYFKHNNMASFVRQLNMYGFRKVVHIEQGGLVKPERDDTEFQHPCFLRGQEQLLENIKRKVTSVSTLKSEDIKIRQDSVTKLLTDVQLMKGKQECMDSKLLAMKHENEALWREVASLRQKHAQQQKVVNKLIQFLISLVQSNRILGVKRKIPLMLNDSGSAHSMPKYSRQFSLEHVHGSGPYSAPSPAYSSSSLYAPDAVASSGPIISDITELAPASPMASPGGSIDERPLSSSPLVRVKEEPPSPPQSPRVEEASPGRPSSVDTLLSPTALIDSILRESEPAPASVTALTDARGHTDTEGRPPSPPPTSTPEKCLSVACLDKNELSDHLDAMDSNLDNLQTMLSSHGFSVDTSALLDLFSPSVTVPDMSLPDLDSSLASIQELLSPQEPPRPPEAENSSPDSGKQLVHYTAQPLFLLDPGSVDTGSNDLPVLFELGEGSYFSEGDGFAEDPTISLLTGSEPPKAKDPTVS
Chain of ETV1 (P50549 whole entry): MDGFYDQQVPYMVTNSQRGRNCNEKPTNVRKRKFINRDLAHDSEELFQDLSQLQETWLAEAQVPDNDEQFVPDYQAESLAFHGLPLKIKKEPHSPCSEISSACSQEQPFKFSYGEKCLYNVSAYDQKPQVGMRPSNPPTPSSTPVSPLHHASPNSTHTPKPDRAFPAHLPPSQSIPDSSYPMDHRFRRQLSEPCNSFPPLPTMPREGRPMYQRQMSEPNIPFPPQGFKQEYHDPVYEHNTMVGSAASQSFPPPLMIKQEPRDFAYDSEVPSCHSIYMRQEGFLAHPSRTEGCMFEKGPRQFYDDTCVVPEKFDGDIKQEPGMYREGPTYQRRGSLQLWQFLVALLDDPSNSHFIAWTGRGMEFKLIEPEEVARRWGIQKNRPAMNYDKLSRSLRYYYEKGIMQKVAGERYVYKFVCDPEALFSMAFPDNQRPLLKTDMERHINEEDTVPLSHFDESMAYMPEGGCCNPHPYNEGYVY
Chain of SPIB (Q01892 whole entry): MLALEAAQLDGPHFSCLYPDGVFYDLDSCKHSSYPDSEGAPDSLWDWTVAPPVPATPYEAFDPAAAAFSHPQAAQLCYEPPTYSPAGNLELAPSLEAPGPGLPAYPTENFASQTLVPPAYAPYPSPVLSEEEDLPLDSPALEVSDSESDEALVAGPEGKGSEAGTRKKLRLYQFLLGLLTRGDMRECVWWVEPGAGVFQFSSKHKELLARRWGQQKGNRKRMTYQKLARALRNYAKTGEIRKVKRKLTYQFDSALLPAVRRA
Chain of ETV5 (P41161 whole entry): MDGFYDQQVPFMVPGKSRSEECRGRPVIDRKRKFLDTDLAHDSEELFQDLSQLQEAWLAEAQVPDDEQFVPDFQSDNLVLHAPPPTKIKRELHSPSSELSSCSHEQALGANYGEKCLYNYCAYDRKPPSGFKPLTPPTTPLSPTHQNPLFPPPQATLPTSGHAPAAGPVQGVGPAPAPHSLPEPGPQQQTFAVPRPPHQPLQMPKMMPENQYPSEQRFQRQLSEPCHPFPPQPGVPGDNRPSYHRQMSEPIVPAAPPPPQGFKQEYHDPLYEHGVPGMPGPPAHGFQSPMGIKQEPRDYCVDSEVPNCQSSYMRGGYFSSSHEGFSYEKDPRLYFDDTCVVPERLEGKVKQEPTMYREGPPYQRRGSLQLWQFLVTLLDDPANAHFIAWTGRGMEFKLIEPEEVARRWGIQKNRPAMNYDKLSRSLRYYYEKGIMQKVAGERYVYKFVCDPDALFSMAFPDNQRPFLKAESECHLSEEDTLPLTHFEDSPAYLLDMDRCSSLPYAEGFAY

CGACTA
binding signal [1]: 1.24 fold enrichment (6-mer frequency, TF over GST control) | binding signal [2]: 1.31 fold enrichment (6-mer frequency, TF over GST control) | binding signal [3]: 1.5 fold enrichment (6-mer frequency, TF over GST control) | binding signal [4]: 1.28 fold enrichment (6-mer frequency, TF over GST control) | binding signal [5]: 1.31 fold enrichment (6-mer frequency, TF over GST control) | binding signal [6]: 1.31 fold enrichment (6-mer frequency, TF over GST control) | binding signal [7]: 1.29 fold enrichment (6-mer frequency, TF over GST control) | binding signal [8]: 1.32 fold enrichment (6-mer frequency, TF over GST control) | binding signal [9]: 1.3 fold enrichment (6-mer frequency, TF over GST control) | binding signal [10]: 1.31 fold enrichment (6-mer frequency, TF over GST control) | binding signal [11]: 1.25 fold enrichment (6-mer frequency, TF over GST control) | binding signal [12]: 1.52 fold enrichment (6-mer frequency, TF over GST control) | binding signal [13]: 1.47 fold enrichment (6-mer frequency, TF over GST control) | binding signal [14]: 1.48 fold enrichment (6-mer frequency, TF over GST control) | binding signal [15]: 1.58 fold enrichment (6-mer frequency, TF over GST control) | binding signal [16]: 1.49 fold enrichment (6-mer frequency, TF over GST control) | binding signal [17]: 1.41 fold enrichment (6-mer frequency, TF over GST control) | binding signal [18]: 1.52 fold enrichment (6-mer frequency, TF over GST control) | binding signal [19]: 1.4 fold enrichment (6-mer frequency, TF over GST control)

From PMC7862700, “An all-to-all approach to the identification of sequence-specific readers for epigenetic DNA modifications on cytosine”
